Holding throughout (test): DAPPL (digital affinity profiling via proximity ligation, sequencing); 10 mM Tris-HCl pH 7.5, 50 mM NaCl, 1 mM DTT, 4% glycerol, room temperature, 30 min; GST-TFs on glutathione beads, 16-mer random dsDNA library, 0.1% formaldehyde crosslink after washing; high values mean tight binding
Common to all, as to details: protein: recombinant; tags: N-terminal GST; dsDNA, one strand shown

One assay addresses T1, ELK1 (Homo sapiens, UniProt P19419 1-428).
T1 sequence: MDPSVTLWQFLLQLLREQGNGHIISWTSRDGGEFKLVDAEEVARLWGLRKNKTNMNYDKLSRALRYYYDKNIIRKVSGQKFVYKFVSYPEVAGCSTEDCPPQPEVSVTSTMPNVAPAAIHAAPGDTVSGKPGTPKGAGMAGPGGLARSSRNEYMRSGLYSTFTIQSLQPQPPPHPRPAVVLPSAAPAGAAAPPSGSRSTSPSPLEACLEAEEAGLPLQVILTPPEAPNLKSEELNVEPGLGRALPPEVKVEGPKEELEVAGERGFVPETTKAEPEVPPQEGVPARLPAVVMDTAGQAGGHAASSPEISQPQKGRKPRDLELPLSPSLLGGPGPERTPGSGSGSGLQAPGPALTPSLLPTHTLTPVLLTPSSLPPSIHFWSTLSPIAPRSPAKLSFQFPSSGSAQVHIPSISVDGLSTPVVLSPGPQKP
The method in brief: (§1)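 Beads coated with glutathione captured GST-fused human transcription factors that had been expressed in yeast, and the factors were then given DNA barcodes and pooled with a tag-only sample. The pools were incubated with 200 nmole of a random double-stranded 16-mer DNA library in Tris/NaCl/DTT/glycerol buffer for 30 min at room temperature, washed, crosslinked with 0.1% formaldehyde and proximity-ligated with BsaI/T4 ligase at 37 °C for 1 h. PCR amplification and Illumina NextSeq500 sequencing came last. Binding signal is each hexamer's read frequency for a factor divided by its frequency for the tag-only sample.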

Another assay concerns the target T2, ERG (Homo sapiens, UniProt P11308 1-479).
T2 sequence: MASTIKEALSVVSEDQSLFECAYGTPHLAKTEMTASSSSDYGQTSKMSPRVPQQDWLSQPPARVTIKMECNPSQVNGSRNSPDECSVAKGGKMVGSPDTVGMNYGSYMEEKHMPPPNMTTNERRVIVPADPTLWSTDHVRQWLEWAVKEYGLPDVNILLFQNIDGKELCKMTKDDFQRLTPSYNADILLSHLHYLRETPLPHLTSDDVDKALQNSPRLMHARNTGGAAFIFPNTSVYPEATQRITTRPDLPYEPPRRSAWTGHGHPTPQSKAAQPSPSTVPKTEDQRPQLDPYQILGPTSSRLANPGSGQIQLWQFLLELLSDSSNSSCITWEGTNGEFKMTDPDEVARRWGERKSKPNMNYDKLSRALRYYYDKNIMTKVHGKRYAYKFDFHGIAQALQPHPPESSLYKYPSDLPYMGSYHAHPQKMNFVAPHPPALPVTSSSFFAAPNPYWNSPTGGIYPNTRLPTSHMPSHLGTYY
The essentials: as §1

The target of the next assay is ELF1 (Homo sapiens, UniProt P32519 1-619). The essentials: as §1
The target in the next assay is SPIB (Homo sapiens, UniProt Q01892 1-262). The essentials:
as §1

The target of a further assay is ETV5 (Homo sapiens, UniProt P41161 1-510). The method in brief: as §1
The next assay deals with T3, ELK4 (Homo sapiens, UniProt P28324-2 1-405).
T3 sequence: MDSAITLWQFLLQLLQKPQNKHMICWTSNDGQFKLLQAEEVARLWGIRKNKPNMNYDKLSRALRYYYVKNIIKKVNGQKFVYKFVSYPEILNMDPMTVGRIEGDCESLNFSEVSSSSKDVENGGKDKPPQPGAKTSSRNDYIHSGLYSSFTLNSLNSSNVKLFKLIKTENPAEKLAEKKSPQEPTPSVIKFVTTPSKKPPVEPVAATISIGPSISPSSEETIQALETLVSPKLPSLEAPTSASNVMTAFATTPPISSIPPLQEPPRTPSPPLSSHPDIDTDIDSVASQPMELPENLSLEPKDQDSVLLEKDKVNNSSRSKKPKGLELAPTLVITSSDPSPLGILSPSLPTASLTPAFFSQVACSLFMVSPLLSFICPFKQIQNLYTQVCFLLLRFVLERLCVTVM
The method in brief:
as §1

The next assay has as its target ETV1 (Homo sapiens, UniProt P50549 1-477). The essentials: as §1
The target in the next assay is T4, ERF (Homo sapiens, UniProt P50548 1-548).
T4 sequence: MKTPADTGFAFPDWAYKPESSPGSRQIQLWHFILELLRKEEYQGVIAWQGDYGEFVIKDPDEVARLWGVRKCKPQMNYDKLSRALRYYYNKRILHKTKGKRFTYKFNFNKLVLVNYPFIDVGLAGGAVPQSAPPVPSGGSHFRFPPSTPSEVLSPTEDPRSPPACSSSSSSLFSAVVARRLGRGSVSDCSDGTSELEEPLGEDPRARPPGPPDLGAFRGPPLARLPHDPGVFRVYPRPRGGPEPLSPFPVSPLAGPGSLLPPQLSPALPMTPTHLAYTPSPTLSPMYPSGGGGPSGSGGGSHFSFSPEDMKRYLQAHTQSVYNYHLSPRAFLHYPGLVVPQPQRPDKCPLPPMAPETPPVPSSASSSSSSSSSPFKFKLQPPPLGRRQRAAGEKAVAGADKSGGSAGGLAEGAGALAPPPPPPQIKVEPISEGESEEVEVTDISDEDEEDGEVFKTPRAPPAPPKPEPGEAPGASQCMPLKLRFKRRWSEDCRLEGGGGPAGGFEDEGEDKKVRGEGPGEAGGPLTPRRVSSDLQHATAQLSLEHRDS
The essentials:
as §1

The next assay addresses T5, ETV3L (Homo sapiens, UniProt Q6ZN32 1-361).
T5 sequence: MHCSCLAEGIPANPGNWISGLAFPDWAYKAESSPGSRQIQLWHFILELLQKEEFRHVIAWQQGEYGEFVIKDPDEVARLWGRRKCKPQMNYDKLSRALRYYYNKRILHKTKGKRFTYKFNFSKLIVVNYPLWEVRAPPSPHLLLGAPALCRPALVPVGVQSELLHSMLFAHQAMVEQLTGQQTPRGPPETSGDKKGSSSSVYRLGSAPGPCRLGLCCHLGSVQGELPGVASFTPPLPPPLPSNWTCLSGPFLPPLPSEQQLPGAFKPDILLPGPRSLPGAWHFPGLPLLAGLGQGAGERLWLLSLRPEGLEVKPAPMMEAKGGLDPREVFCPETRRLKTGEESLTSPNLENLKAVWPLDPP
The method in brief:
as §1

The target in another assay is T6, ETV7 (Homo sapiens, UniProt Q9Y603 1-341).
T6 sequence: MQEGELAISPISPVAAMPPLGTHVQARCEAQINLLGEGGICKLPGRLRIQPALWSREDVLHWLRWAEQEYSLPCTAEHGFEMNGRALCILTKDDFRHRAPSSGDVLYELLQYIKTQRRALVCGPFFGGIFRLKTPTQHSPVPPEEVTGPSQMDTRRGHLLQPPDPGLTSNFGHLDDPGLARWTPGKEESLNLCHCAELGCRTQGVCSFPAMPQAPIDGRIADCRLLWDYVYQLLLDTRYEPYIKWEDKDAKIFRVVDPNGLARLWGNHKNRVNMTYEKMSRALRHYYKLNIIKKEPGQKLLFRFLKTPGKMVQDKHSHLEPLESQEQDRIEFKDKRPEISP
The method in brief:
as §1

A further assay has as its target T7, GABPA (Homo sapiens, UniProt Q06546 1-454).
T7 sequence: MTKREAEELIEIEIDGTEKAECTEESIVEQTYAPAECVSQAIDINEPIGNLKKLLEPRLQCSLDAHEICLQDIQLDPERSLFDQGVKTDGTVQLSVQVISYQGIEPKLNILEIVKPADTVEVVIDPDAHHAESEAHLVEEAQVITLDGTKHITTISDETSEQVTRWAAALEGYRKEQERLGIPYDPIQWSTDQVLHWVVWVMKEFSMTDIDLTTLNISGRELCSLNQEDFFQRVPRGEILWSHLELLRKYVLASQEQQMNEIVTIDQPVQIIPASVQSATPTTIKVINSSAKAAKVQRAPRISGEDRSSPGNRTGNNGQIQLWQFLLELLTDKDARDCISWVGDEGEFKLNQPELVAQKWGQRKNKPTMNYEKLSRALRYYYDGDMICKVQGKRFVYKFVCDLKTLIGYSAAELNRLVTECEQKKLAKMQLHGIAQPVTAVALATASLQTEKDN
The method in brief: as §1

Another assay addresses ELF4 (Homo sapiens, UniProt Q99607 1-663). The method in brief: as §1
The next assay concerns the target T8, ETV2 (Homo sapiens, UniProt O00321 1-342).
T8 sequence: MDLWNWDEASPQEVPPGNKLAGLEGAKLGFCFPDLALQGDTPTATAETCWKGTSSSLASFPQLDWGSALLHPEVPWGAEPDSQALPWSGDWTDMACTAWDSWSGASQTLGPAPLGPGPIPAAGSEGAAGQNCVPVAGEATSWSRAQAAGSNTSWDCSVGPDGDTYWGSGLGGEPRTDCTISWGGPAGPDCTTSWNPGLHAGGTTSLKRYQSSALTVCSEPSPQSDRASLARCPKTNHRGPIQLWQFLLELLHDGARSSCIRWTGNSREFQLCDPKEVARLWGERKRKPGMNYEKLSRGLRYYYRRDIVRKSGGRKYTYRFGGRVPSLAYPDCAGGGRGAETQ
The essentials:
as §1

The target in another assay is ETV6 (Homo sapiens, UniProt P41212 1-452). The essentials: as §1

The values that follow come from article PMC7862700, “An all-to-all approach to the identification of sequence-specific readers for epigenetic DNA modifications on cytosine”.

Sequence of SPIB (Q01892 whole entry): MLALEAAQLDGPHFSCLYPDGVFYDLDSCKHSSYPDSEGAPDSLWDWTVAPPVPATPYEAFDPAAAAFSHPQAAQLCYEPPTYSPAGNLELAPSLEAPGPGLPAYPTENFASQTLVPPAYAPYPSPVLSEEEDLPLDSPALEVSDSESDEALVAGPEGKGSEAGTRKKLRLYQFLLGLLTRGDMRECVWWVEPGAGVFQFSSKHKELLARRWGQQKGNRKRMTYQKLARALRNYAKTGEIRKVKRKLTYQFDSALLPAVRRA
Sequence of ETV5 (P41161 whole entry): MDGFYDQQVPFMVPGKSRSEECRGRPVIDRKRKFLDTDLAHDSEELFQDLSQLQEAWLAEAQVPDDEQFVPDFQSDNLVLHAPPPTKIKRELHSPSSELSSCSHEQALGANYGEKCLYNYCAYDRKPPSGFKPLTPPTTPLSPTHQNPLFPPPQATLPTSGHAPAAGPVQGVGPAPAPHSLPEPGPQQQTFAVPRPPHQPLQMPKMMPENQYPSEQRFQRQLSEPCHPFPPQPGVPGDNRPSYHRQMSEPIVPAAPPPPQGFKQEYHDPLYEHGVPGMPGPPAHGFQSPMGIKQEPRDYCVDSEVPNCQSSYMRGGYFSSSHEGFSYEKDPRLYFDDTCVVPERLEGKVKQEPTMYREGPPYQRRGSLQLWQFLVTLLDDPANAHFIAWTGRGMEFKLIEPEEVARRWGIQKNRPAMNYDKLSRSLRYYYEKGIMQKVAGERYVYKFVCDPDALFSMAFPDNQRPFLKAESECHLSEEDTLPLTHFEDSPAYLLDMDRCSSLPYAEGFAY
Sequence of ETV1 (P50549 whole entry): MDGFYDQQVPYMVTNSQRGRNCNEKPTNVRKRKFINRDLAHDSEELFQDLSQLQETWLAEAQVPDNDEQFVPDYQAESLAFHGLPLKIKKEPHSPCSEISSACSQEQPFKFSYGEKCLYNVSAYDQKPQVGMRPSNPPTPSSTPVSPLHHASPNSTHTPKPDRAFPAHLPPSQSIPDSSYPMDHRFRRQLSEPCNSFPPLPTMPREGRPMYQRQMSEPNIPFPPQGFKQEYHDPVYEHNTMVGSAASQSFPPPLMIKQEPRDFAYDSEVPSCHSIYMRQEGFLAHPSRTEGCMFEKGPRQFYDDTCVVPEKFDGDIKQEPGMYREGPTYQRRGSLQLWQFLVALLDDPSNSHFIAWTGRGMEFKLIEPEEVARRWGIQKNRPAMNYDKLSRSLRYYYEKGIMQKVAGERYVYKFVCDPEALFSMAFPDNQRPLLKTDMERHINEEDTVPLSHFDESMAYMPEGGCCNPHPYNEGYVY
Sequence of ELF4 (Q99607 whole entry): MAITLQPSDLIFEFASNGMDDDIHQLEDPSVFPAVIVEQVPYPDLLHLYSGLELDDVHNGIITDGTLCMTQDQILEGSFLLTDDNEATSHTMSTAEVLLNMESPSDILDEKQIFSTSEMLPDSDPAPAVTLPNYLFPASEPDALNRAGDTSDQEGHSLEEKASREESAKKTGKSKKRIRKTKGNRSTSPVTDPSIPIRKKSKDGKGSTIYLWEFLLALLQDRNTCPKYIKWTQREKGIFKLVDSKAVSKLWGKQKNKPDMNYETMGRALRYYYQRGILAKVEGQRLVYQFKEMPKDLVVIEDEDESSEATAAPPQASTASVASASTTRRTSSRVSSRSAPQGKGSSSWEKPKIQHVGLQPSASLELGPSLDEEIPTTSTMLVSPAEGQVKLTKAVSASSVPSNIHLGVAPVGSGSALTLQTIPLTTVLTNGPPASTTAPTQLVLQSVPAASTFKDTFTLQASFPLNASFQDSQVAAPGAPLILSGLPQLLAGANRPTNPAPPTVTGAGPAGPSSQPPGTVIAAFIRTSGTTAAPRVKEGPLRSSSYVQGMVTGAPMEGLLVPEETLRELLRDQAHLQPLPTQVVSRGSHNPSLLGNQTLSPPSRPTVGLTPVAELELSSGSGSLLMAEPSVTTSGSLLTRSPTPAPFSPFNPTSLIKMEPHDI
Sequence of ETV6 (P41212 whole entry): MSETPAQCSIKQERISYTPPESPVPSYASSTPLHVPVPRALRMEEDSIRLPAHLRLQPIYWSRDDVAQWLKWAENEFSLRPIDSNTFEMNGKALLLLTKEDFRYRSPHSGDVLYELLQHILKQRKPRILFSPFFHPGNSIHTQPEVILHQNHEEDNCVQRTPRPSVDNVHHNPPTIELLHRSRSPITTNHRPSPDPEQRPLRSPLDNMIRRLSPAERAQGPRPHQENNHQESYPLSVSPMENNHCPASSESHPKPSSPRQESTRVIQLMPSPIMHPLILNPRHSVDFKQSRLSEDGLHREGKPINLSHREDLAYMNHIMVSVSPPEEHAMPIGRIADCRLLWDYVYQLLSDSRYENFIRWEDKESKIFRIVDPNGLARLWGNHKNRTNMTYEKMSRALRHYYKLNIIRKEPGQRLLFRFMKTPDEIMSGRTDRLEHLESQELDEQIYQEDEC
Sequence of ELF1 (P32519 whole entry): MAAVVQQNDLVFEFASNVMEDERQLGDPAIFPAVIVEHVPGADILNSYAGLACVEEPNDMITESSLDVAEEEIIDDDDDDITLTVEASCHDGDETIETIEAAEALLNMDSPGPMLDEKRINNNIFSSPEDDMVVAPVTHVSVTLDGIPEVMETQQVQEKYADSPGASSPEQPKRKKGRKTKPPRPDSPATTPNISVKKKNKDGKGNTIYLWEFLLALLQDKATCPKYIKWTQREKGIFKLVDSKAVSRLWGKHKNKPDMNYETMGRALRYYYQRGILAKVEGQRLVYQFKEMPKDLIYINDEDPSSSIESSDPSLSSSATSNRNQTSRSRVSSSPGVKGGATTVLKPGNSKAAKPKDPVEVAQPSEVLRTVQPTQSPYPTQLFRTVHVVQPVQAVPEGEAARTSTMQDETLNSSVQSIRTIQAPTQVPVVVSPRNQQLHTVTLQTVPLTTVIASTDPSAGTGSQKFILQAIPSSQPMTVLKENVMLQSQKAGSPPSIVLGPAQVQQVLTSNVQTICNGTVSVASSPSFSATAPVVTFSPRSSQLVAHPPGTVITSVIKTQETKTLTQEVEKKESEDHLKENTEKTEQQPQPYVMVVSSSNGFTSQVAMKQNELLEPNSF

Take GGTGGT: the binding signal was 1.03 fold enrichment (6-mer frequency, TF over GST control) in the assay with ELK1; 1.12 fold enrichment (6-mer frequency, TF over GST control) with ERG; 1.01 fold enrichment (6-mer frequency, TF over GST control) in the assay with ELF1; 1.02 fold enrichment (6-mer frequency, TF over GST control) in the assay with SPIB; 1.04 fold enrichment (6-mer frequency, TF over GST control) in the assay with ETV5; 1.08 fold enrichment (6-mer frequency, TF over GST control) with ELK4. The binding signal with ETV1 is 1 fold enrichment (6-mer frequency, TF over GST control); in the assay with ERF it was 1.07 fold enrichment (6-mer frequency, TF over GST control); in the assay with ETV3L, 1.05 fold enrichment (6-mer frequency, TF over GST control); in the assay with ETV7, 1 fold enrichment (6-mer frequency, TF over GST control).

CGCGTA: the binding signal with GABPA is 1.01 fold enrichment (6-mer frequency, TF over GST control); in the assay with SPIB, 1.05 fold enrichment (6-mer frequency, TF over GST control); in the assay with ETV5, 1 fold enrichment (6-mer frequency, TF over GST control); in the assay with ELF4 it was 1.08 fold enrichment (6-mer frequency, TF over GST control); in the assay with ELK4 it was 1.07 fold enrichment (6-mer frequency, TF over GST control); with ETV2, 1.03 fold enrichment (6-mer frequency, TF over GST control). For the same sequence, the binding signal with ETV3L is 1.01 fold enrichment (6-mer frequency, TF over GST control); in the assay with ETV7, 1.07 fold enrichment (6-mer frequency, TF over GST control); with ETV6, 1.01 fold enrichment (6-mer frequency, TF over GST control).
